Compound activity as filed in PubChem.
Sampled rows, rich in hits. Any-hit rate of the full collection: about 3.9%.
H9c2 protect = modulators protecting cardiomyocytes from myocardial damage. H9c2 cardiomyocytes, H2O2 injury protection, ATPLite, 2 h. protection from H2O2 cell death, % at 20 µM. AID 588492. 0.63% of 360,000 active;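 active means compounds giving at least 50% protection of heart cells from peroxide-induced death in the single-dose screen, raw or plate-pattern-corrected value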
ALR H2O2 inh = human ALR oxidase inhibition via reduced H2O2 | purified ALR, DTT oxidation, H2O2 HRP-luminol luminescence | AID 485317 | P55789 | 3.8% of 290,000 active | inhibition, % (concentration not given with the values);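 active means mean replicate inhibition above about 79%, with every replicate also reaching it, limit read from the data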
NTR1 agonist = agonists of human neurotensin receptor NTR1; activation, % at 20 µM; AID 493036; NTR1-U2OS beta-arrestin-GFP spot imaging, agonist mode; 0.17% of 330,000 active;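 active means activation at or above 40% of the spot to cytoplasm intensity ratio, with at least 20 cells analyzed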
Target sequence (P30989 whole entry, looked up): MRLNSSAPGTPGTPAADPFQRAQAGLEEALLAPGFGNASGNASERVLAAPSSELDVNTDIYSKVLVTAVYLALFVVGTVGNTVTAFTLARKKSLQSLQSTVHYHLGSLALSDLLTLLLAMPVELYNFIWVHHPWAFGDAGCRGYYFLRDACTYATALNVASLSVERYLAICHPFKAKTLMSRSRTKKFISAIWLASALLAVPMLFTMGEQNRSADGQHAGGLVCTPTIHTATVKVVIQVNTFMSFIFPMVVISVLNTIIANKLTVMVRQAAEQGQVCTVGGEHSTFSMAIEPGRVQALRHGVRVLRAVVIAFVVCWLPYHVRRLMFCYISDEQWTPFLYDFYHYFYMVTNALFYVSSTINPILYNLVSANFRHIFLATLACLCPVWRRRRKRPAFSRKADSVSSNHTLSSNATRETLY
SUMO HTRF inh = blocks human SUMOylation mediated by UBC9; inhibition, % at 35 µM; P63279; HTRF SUMOylation assay, SAE1/SAE2 + UBC9, in vitro; 0.36% of 290,000 active; AID 2006; in the data active means inhibition above about 50%, passing the limit was not always enough
Large screens that a line does not name were inactive.

Cc1ccc(SCCNCc2ccco2)cc1	none
Cc1cccn2c(=O)c3cc(C#N)c(=N)n(Cc4cccnc4)c3nc12	none (no result: ALR H2O2 inh, NTR1 agonist, SUMO HTRF inh)
Cc1cc(C)c(C(=O)CC(=O)c2ccccc2Cl)c(O)c1	H9c2 protect 50.6 (no result: ALR H2O2 inh)
O=C(c1cccc2ccccc12)n1nnc2ccccc21	ALR H2O2 inh 94 (no result: H9c2 protect, SUMO HTRF inh)
O=[N+]([O-])c1ccc(Nc2ccccc2)nc1	none
COCCCNC(=O)CS(=O)(=O)Cc1nc(-c2cccc(OC)c2)oc1C	ALR H2O2 inh inconclusive
O=C(O)c1ccc(CSCc2ccco2)cc1	ALR H2O2 inh 97.4
O=S1(=O)CC(N2CCC(Cc3ccccc3)CC2)CN1CCc1ccccc1 (stereo not given)	none (no result: ALR H2O2 inh, NTR1 agonist, SUMO HTRF inh)
Brc1ccc2nc(-c3cccs3)c(NCC3CCCO3)n2c1 (stereo not given)	ALR H2O2 inh 98.3
O=C(OCCN=C1NS(=O)(=O)c2ccccc21)c1cccnc1	none
O=C1NNC(=O)C1c1ccccc1	ALR H2O2 inh inconclusive
CCOC(=O)c1cnc2c(c(C)nn2C)c1Oc1ccc(OC)cc1	none
Cc1ccc(SCc2cc(=O)c3c(=O)n(-c4ccccc4)[nH]c3[nH]2)cc1	ALR H2O2 inh 93.7
Cc1nn(CCCC(=O)N2CCc3ccccc3C2)c(=O)c2cc3sccc3n12	none (no result: ALR H2O2 inh)
CCCCNC(=O)Cn1cnc2sc(C(=O)OCC)c(C)c2c1=O	none
COc1ccc(C2=CSC3=NNC4(CCCCC4)NN23)cc1	ALR H2O2 inh 98.1
COc1cc(C)nc(OCCNC(=O)COc2ccc(Cl)cc2Cl)n1	none
CC(=O)NC(=S)Nc1sc2c(c1C(N)=O)CCC(C)C2 (stereo not given)	ALR H2O2 inh 89
CN(C)C(=O)c1ccc(NC(=O)c2cccc(S(=O)(=O)N3CCCc4ccccc43)c2)cc1	ALR H2O2 inh 98 (no result: SUMO HTRF inh)
Cc1noc(NS(=O)(=O)c2ccc(NC(=O)CSc3nc4c(cc3C#N)CCCCC4)cc2)c1C	none
COC(=O)/C=C/C(=O)N1CCN(c2ccccc2C)CC1	ALR H2O2 inh 98.3
S=c1nccc(-c2ccc(Cl)cc2)[nH]1	none (no result: ALR H2O2 inh)
COc1ccccc1CNC(=O)N1CCN(c2ccccc2C)CC1	none
CCCNC(=O)C(Cc1ccccc1)NC(=O)c1ccc(C(C)(C)C)cc1 (stereo not given)	none (no result: SUMO HTRF inh)
Cc1cc2nc(-c3ccc(SCc4ccc(C(=O)O)cc4)nc3)[nH]c2cc1C	ALR H2O2 inh 99 (no result: NTR1 agonist)
Cc1c(Cl)cnc(NC(=O)COC(=O)c2ccc([N+](=O)[O-])s2)c1Cl	H9c2 protect 68 (no result: ALR H2O2 inh)
Cc1cc(C)cc(N(CC(=O)N2CCN(Cc3ccccc3)CC2)S(=O)(=O)c2c(C)noc2C)c1	ALR H2O2 inh 96
Cc1nnsc1-c1nnc(SCC(=O)c2ccccc2)n1C1CC1	ALR H2O2 inh 84
Cc1cc(C(=O)CSc2nc(N)cc(=O)[nH]2)ccc1F	ALR H2O2 inh 90.4
CCc1c(C)sc(NC(=O)c2cc(C)no2)c1C#N	ALR H2O2 inh 92.9
COc1ccc(OC)c(NC(=O)CSc2nnc(CNc3ccc(F)cc3)o2)c1	ALR H2O2 inh 90.6
Cc1ccc(NC(=O)CCC(=O)N/N=C/c2ccccc2O)cc1	H9c2 protect 52
CCN(CC)c1ccc(NC(=O)c2ccc(Br)o2)cc1	ALR H2O2 inh 96.4
COc1ccc(C(=O)Nc2ccc3c(c2)OCCO3)cc1[N+](=O)[O-]	none
COc1ccccc1OCC(=O)NNC(=S)NC(=O)c1ccco1	ALR H2O2 inh 89
Cc1cccc2sc(NNC(=O)C3COc4ccccc4O3)nc12 (stereo not given)	ALR H2O2 inh 100
COc1ccc(-c2nnc(-c3cc4c(ccc5ccccc54)oc3=O)o2)cc1	none
COc1ccc(-n2nnnc2SCC(=O)c2ccc(O)c(O)c2)cc1	H9c2 protect 59.8 (no result: ALR H2O2 inh)
COc1ccc(NC(=O)C2(C)CCN2Cc2ccc3ccccc3c2)cc1OC (stereo not given)	none (no result: ALR H2O2 inh, NTR1 agonist, SUMO HTRF inh)
CCOc1ccc(NC(=O)N(CCN2CCOCC2)Cc2ccc3c(c2)CCCN3CC)cc1	ALR H2O2 inh 99.5
COc1ccc(/C=N/NC(=O)c2cc(OC)c(OC)c(OC)c2)cc1CN1CCc2cc(OC)c(OC)cc2C1C (stereo not given)	H9c2 protect 66
Cc1ccc(NC(=O)CN(C)C(=O)Nc2ccc(C)cc2)cc1	none
COc1ccc(N2CCN(S(=O)(=O)c3c(C)nc4sccn4c3=O)CC2)cc1	ALR H2O2 inh 84
CC(=O)N1CCN(C(=O)CCc2nc3ccccc3c(=O)[nH]2)CC1	H9c2 protect 61
O=C(O)c1ccccc1NC(=O)c1ccccc1Nc1ccccc1	ALR H2O2 inh 98.3
COCCCNc1ncnc2c1nc1n2CCCC1	none
O=C(CSCC(=O)Nc1nc(-c2ccc3c(c2)OCO3)cs1)Nc1nccs1	ALR H2O2 inh 99
O=C(CCc1cccc(Cl)c1)N1CCCC(Nc2ccccc2)C1 (stereo not given)	none
COc1ccc(-c2nc(CS(=O)CC(=O)NC3CCCCC3C)c(C)o2)cc1OC (stereo not given)	ALR H2O2 inh 98.8
